Molecules are shown by their SMILES. Where “and” joins values, the source holds several entries; their conditions need not be identical. Equal values may be shown once. Unmarked numbers belong to inactive results. Results filed as inconclusive are left out. Where a call stands in place of a potency, no number is given. Calls of active or inactive are those of the source. The call rests on the fitted dose curve; in most records, active means well fitted curve in the direction sought with a large enough effect in the repeat runs; inconclusive means weak or mixed curves; inactive means no such curve, though single readings can be large; an effect the other way counts as inactive or inconclusive.

One experiment is described as follows: qHTS assay for small molecule disruptors of the mitochondrial membrane potential (AID 720635). Further: potency means the concentration at half of the fitted maximal effect. The note with it: HepG2 mitochondrial membrane potential, Mito-MPS dye ratio; series mostly up to 83.2 µM. Put shortly:
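Mitochondrial membrane potential tracked with Mito-MPS dye, red aggregates (ex 540/em 590 nm) against green monomers (ex 490/em 535 nm). Compound treatment 1 hr at 37C, dye 30 min in HepG2.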
Take `Cn1c(N)nc2nc[nH]c2c1=O`: the Potency entry is “inactive”. Same read-out and setting: the entry for `CCOC(=O)CC(=O)c1cc(F)c(Cl)nc1Cl` is “inactive”; for `Cc1cccc(C(C)(C)C)c1O` it is “inactive”; for `C=Cc1c(C)c2cc3[nH]c(cc4nc(cc5nc(cc1[nH]2)C(C)=C5CCC(=O)O)C(CCC(=O)O)=C4C)c(C)c3C=C` it is “inactive”. On the same count and under the same terms, as for `CCCCCCCCCC(=O)OCC`, the entry is “inactive”; as for `CC(C)CCCC(C)CCO` (stereo unspecified), “inactive”; as for `Cc1cccc(Oc2ccccc2)c1`, “inactive”.

Consider `Nc1ccc(C(=O)Nc2ccccc2N)cc1`, for which the Potency was 13.3 µM (active). On to `CC(=O)/C(C)=C/C1C(C)=CCCC1(C)C` (stereo unspecified), for which the Potency entry is “inactive”. Same read-out and setting: as for `N=C(N=C(N)N)N1CCOCC1`, the entry is “inactive”; as for `CC(C)(C)c1ccc(S)cc1`, “inactive”; as for `NC(=S)N/N=C/c1cccnc1`, “inactive”. Still for that read-out and setting: the entry for `COc1ccc2[nH]c(S(=O)Cc3ncc(C)c(OC)c3C)nc2n1` (stereo unspecified) is “inactive”; for `CCCCCCCCCCCCCCCC(=O)OC/C=C(C)/C=C/C=C(C)/C=C/C1=C(C)CCCC1(C)C` it is “inactive”. Still for that read-out and setting: the entry for `O=[N+]([O-])c1cc[n+]([O-])cc1` is “inactive”; for `CC(CN)CCCN` (stereo unspecified) it is “inactive”; for `CC(=O)NCCCS(=O)(=O)O` it is “inactive”.

For `CC[C@]12CCCN3CCc4c(n(c5ccccc45)C(=O)C1)[C@@H]32`, the Potency entry was “inactive”. Still for that read-out and setting: the entry for `C=CCCCCCC` is “inactive”; for `CC(=O)O[C@H]1C[C@@H]2CC[C@@H]3[C@H](CC[C@@]4(C)[C@H]3C[C@H]([N+]3(C)CCCCC3)[C@@H]4OC(C)=O)[C@@]2(C)C[C@@H]1N1CCCCC1` it is “inactive”. On the same count and under the same terms, as for `O=C(O)Cc1sc(-c2ccccc2)nc1-c1ccc(Cl)cc1`, the figure is 24.8 µM (active) and 23.7 µM (active) and 26.6 µM (active); as for `Cc1c(Cn2ccnc2)c2ccccc2n1CCC(=O)O`, “inactive”. Same read-out and setting: as for `Nc1nc(CC(=O)O)cs1`, the entry is “inactive”; as for `OCC1CC2CC1C1CCC(CO)C21` (stereo unspecified), “inactive”; as for `FC(F)(F)C(F)(F)C(F)(F)C(F)(F)C(F)(F)C(F)(F)CCI`, “inactive”. On to `CCN(CCO)CCCC(C)Nc1ccnc2cc(Cl)ccc12` (stereo unspecified), for which the Potency result is “inactive”.

On to `Nc1nc(N)c(-c2ccccc2)s1`, for which the Potency result is “inactive”. The same measure, in the same setting: as for `CCC(C)N(C)C(=O)c1cc2ccccc2c(-c2ccccc2Cl)n1` (stereo unspecified), the entry is “inactive”; as for `NCCCOCCOCCOCCCN`, “inactive”. On the same count and under the same terms, the entry for `Cc1ccc(C(=O)C(C)CN2CCCCC2)cc1` (stereo unspecified) is “inactive”. Still for that read-out and setting: as for `CC(C)(C)C1CCCCC1O` (stereo unspecified), the entry is “inactive”.

With `CCN(CC)CCc1nc(-c2ccccc2)no1`, the Potency entry is “inactive”. Same read-out and setting: the entry for `Cc1cc(CC(=O)O)c(C)n1-c1ccc(Cl)cc1` is “inactive”.

A short description of a further experiment: qHTS assay to test for compound auto fluorescence at 590 nm (red) in HepG2 cells (AID 720674). To be noted: HepG2 autofluorescence, red 540/590 nm, 1 h; series mostly up to 91.3 µM. Put shortly:
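We screened compounds on adherent HepG2 cells, incubating them for an hour at 37 C in 5% CO2 before reading emission at 590 nm under 540 nm excitation; values reflect equivalence to Rose Bengal sodium fluorescence.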
(In general: In qHTS, concentration-response curves come from the screen itself.)
As to `Cn1c(N)nc2nc[nH]c2c1=O`, the call was inactive.

With `CCOC(=O)CC(=O)c1cc(F)c(Cl)nc1Cl`, the outcome was inactive. Same read-out and setting: as for `Cc1cccc(C(C)(C)C)c1O`, the entry is “inactive”; as for `C=Cc1c(C)c2cc3[nH]c(cc4nc(cc5nc(cc1[nH]2)C(C)=C5CCC(=O)O)C(CCC(=O)O)=C4C)c(C)c3C=C`, “inactive”. On the same count and under the same terms, as for `CCCCCCCCCC(=O)OCC`, the entry is “inactive”. Same read-out and setting: as for `CC(C)CCCC(C)CCO` (stereo unspecified), the entry is “inactive”; as for `Cc1cccc(Oc2ccccc2)c1`, “inactive”; as for `Nc1ccc(C(=O)Nc2ccccc2N)cc1`, “inactive”.

Turning to `CC(=O)/C(C)=C/C1C(C)=CCCC1(C)C` (stereo unspecified), the compound was called inactive. As for `N=C(N=C(N)N)N1CCOCC1`, the fluorescence, relative to Rose Bengal is 0.372% [at 18.6 µM].

On to `CC(C)(C)c1ccc(S)cc1`, for which the result was inactive. On the same count and under the same terms, as for `NC(=S)N/N=C/c1cccnc1`, the entry is “inactive”; as for `COc1ccc2[nH]c(S(=O)Cc3ncc(C)c(OC)c3C)nc2n1` (stereo unspecified), “inactive”. The same measure, in the same setting: the entry for `CC1=CC(=O)/C(=C(/C)O)C(=O)O1` is “inactive”; for `CCCCCCCCCCCCCCCC(=O)OC/C=C(C)/C=C/C=C(C)/C=C/C1=C(C)CCCC1(C)C` it is “inactive”. Same read-out and setting: as for `O=[N+]([O-])c1cc[n+]([O-])cc1`, the entry is “inactive”; as for `CC(CN)CCCN` (stereo unspecified), “inactive”. On to `CC(=O)NCCCS(=O)(=O)O`, for which the result was inactive. Regarding `CC[C@]12CCCN3CCc4c(n(c5ccccc45)C(=O)C1)[C@@H]32`, the fluorescence, relative to Rose Bengal was -0.674% [at 18.6 µM]. Take `CCCCCCCCCO`: the result was inactive.

As for `CC(=O)[C@@]1(O)CC[C@H]2[C@@H]3C[C@H](C)C4=CC(=O)CC[C@]4(C)[C@H]3CC[C@@]21C`, the result was inactive. The same measure, in the same setting: the entry for `C=CCCCCCC` is “inactive”; for `CC(=O)O[C@H]1C[C@@H]2CC[C@@H]3[C@H](CC[C@@]4(C)[C@H]3C[C@H]([N+]3(C)CCCCC3)[C@@H]4OC(C)=O)[C@@]2(C)C[C@@H]1N1CCCCC1` it is “inactive”. For `C=CC[N+]1([C@H]2C[C@H]3[C@@H]4CC[C@H]5C[C@H](OC(C)=O)[C@@H](N6CCCCC6)C[C@]5(C)[C@H]4CC[C@]3(C)[C@H]2OC(=O)CC)CCCCC1`, the call was inactive. The same measure, in the same setting: as for `O=C(O)Cc1sc(-c2ccccc2)nc1-c1ccc(Cl)cc1`, the entry is “inactive”.

In the case of `Cc1c(Cn2ccnc2)c2ccccc2n1CCC(=O)O`, the outcome was inactive.

For the compound `CC[C@H](C)[C@H](N)C(=O)O`, the result was inactive.

`Nc1nc(CC(=O)O)cs1`: the call was inactive. On the same count and under the same terms, as for `OCC1CC2CC1C1CCC(CO)C21` (stereo unspecified), the entry is “inactive”; as for `FC(F)(F)C(F)(F)C(F)(F)C(F)(F)C(F)(F)C(F)(F)CCI`, “inactive”. Still for that read-out and setting: the entry for `CCN(CCO)CCCC(C)Nc1ccnc2cc(Cl)ccc12` (stereo unspecified) is “inactive”; for `Nc1nc(N)c(-c2ccccc2)s1` it is “inactive”. On the same count and under the same terms, the entry for `CCC(C)N(C)C(=O)c1cc2ccccc2c(-c2ccccc2Cl)n1` (stereo unspecified) is “inactive”. In the case of `NCCCOCCOCCOCCCN`, the result was inactive. Still for that read-out and setting: the entry for `Cc1ccc(C(=O)C(C)CN2CCCCC2)cc1` (stereo unspecified) is “inactive”; for `CC(C)(C)C1CCCCC1O` (stereo unspecified) it is “inactive”. Turning to `CCN(CC)CCc1nc(-c2ccccc2)no1`, the fluorescence, relative to Rose Bengal is 0.351% [at 18.6 µM]. Regarding `Cc1cc(CC(=O)O)c(C)n1-c1ccc(Cl)cc1`, the outcome was inactive.

Values taken from PubChem BioAssay (Tox21).
